From PubChem BioAssay
Only some compounds are listed: those with a hit (about 6.7% of all), similar ones and a draw of the others.
T cruzi growth-1: inhibitors of T. cruzi proliferation | T. cruzi beta-gal in NIH3T3, GalScreen luminescence, 90 h | actives 5.9% (n = 77,000) | inhibition, % at 8.34 µM;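 active means mean inhibition above about 93%, with at least 55% of replicates each passing it, limit read from the data, passing the limit was not always enough; inconclusive means only one of those two conditions holds; inactive means neither condition holds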
C diff growth: inhibitors of Clostridium difficile growth | actives 0.25% (n = 86,000) | growth activity, negative = inhibition, % at 16 µg/mL (by protocol) | AID 1259249 | Clostridium difficile clinical isolate growth, OD600, 24 h; active compounds read low;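 active means mean growth activity at or below -80% and every replicate also at or below -80%; inconclusive means mean at or below -80% but some replicate above -80%; inactive means mean growth activity above -80%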
Pf Dd2 growth: blocks growth of Plasmodium falciparum Dd2 parasites | P. falciparum Dd2 growth, SYBR Green, 72 h; active compounds read low | activity change, % at 10 µM | actives 2.3% (n = 94,000) | AID 1159554; in the data active means activity change below about -80%; inconclusive means no clear call, values can overlap the other calls
T cruzi growth-2: Trypanosoma cruzi proliferation inhibition; AID 651739; shares compounds with T cruzi growth-1; inhibition, % at 8.35 µM; actives 72% (n = 5,600); T. cruzi beta-gal in NIH3T3, GalScreen luminescence, 90 h;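 active means mean replicate inhibition above about 95% and at least 55% of replicates individually reaching it, limit read from the data; inconclusive means only one of the two criteria is met; inactive means neither criterion is met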
T cruzi growth-3: Trypanosoma cruzi proliferation inhibition | AID 651740 | inhibition, % at 2.09 µM | shares compounds with T cruzi growth-1 | actives 21% (n = 5,600) | T. cruzi beta-gal in NIH3T3, GalScreen luminescence, 90 h;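 active means mean inhibition above about 95%, with at least 55% of replicates also reaching it, limit read from the data; inconclusive means meets just one of the two conditions; inactive means meets neither condition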
NIH3T3 tox: NIH/3T3 (mouse) viability loss; NIH/3T3 viability, CellTiter-Glo ATP luminescence, 90 h; cytotoxicity (signal decrease), % at 8.35 µM; AID 651742; shares compounds with T cruzi growth-1; actives 14% (n = 5,600);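 active means mean signal decrease across replicates above about 35% based on untreated-well scatter, with enough replicates individually passing, limit read from the data; inconclusive means no rule stated though some were filed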
NIH3T3 tox 2: NIH/3T3 (mouse) viability loss; inhibition, % at 24.9 µM; AID 651744; shares compounds with T cruzi growth-1; NIH/3T3 viability, CellTiter-Glo ATP luminescence, 90 h; actives 56% (n = 5,600);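 active means mean loss of cell viability signal at or above a set limit, and enough replicates individually reaching it; inconclusive means meets only the mean limit or only the replicate share; inactive means meets neither condition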
A number is an active result; 0 = inactive; ? = inconclusive; - = no result given.

SMILES	T cruzi growth-1	C diff growth	Pf Dd2 growth	T cruzi growth-2	T cruzi growth-3	NIH3T3 tox	NIH3T3 tox 2
Cc1ccc(S(=O)(=O)Nc2ccc3c(c2)C(=O)N([C@H](C)CO)C[C@@H](C)[C@H](CN(C)Cc2ccc4c(c2)OCO4)OCCCC[C@@H](C)O3)cc1	102	0	0	108	0	0	82
C[C@@H]1CN([C@H](C)CO)C(=O)c2cc(NS(=O)(=O)c3ccccc3)ccc2O[C@@H](C)CCCCO[C@@H]1CN(C)C(=O)NC1CCCCC1	0	0	0	-	-	-	-
CN1C(=O)c2cc(NC(=O)C3CCCC3)ccc2OC[C@@H]2O[C@H](CC(=O)NCc3ccccc3F)CC[C@@H]21	-	0	0	-	-	-	-
C/C=C/c1ccccc1[C@@H]1[C@H](C#N)N(C(=O)c2cccnc2)[C@H]1CO	-	0	0	-	-	-	-
N#C[C@@H]1[C@@H](c2ccc(C#Cc3cccnc3)cc2)[C@@H](CO)N1C(=O)C1CCC1	0	0	0	-	-	-	-
CO[C@H]1CN(C)C(=O)c2cc(NC(=O)C3CC3)ccc2OC[C@H](C)N(Cc2ccccc2)C[C@@H]1C	0	0	0	-	-	-	-
C[C@H]1CN([C@@H](C)CO)S(=O)(=O)c2ccc(-c3ccc(F)cc3)cc2O[C@H]1CN(C)C(=O)Nc1ccc(F)cc1	120	-	0	101	0	62	76
C/C=C/c1ccc([C@H]2[C@@H](CO)N(S(C)(=O)=O)[C@H]2CNC(C)C)cc1	-	0	0	-	-	-	-
C[C@H]1CN([C@@H](C)CO)S(=O)(=O)c2ccc(-c3cccc(F)c3)cc2O[C@@H]1CN(C)C(=O)Nc1cc(F)ccc1F	111.9	0	0	106.4	0	43.1	85.9
CCC(=O)N1[C@H](CO)[C@H](c2ccc(-c3ccccc3OC)cc2)C12CN(C(C)=O)C2	-	0	0	-	-	-	-
O=C(C[C@@H]1C=C[C@@H](NS(=O)(=O)c2cccc(F)c2)[C@H](CO)O1)N1CCCCC1	0	0	0	-	-	-	-
COc1ccc(NC(=O)Nc2ccc3c(c2)[C@@H]2C[C@@H](CC(=O)N[C@@H](C)c4ccccc4)O[C@@H](CO)[C@@H]2O3)cc1	0	0	0	-	-	-	-
C[C@H](CO)N1C[C@H](C)[C@H](CN(C)S(=O)(=O)c2ccccc2)Oc2ncc(C#Cc3ccccc3F)cc2C1=O	113.2	0	0	104.0	0	0	54.8
CC(C)CC#Cc1ccc([C@H]2[C@@H](CO)N3CCCCN(S(=O)(=O)Cc4ccccc4)C[C@H]23)cc1	103	0	0	98	108	0	108
C[C@H](CO)N1C[C@H](C)[C@H](CN(C)S(=O)(=O)c2ccccc2)OCCCC[C@H](C)Oc2ccc(NC(=O)Nc3ccccc3)cc2C1=O	100	-	0	108	0	0	54
CCCN1C[C@H](C)[C@H](OC)CN(C)C(=O)c2ccc(NS(=O)(=O)c3cn(C)cn3)cc2OC[C@@H]1C	0	-	0	-	-	-	-
C[C@@H]1CCCCO[C@@H](CN(C)S(=O)(=O)c2cccs2)[C@H](C)CN([C@@H](C)CO)C(=O)c2cc(N(C)C)ccc2O1	0	0	-	-	-	-	-
C[C@@H]1CN([C@@H](C)CO)C(=O)c2cc(NS(=O)(=O)c3ccc(F)cc3)ccc2O[C@@H](C)CCCCO[C@@H]1CN(C)S(=O)(=O)c1cccs1	97	0	-	108	0	0	0
CO[C@@H]1CN(C)C(=O)c2ccc(NC(=O)CC(F)(F)F)cc2OC[C@@H](C)N(S(=O)(=O)c2cn(C)cn2)C[C@@H]1C	0	-	0	-	-	-	-
C[C@H]1CN([C@@H](C)CO)C(=O)c2cc(-c3ccncc3)cnc2O[C@@H]1CN(C)Cc1ccc(Oc2ccccc2)cc1	98.3	0	0	104.8	0	0	103.5
C[C@@H]1CN([C@@H](C)CO)C(=O)c2cc(NS(=O)(=O)c3ccccc3)ccc2O[C@@H](C)CCCCO[C@H]1CN(C)S(=O)(=O)c1ccccc1	0	-	0	-	-	-	-
C[C@H]1CN([C@@H](C)CO)C(=O)Cc2cc(NC(=O)Nc3ccc4c(c3)OCO4)ccc2O[C@@H]1CN(C)Cc1ccc(Oc2ccccc2)cc1	0	0	0	-	-	-	-
CCCC(=O)Nc1ccc2c(c1)C(=O)N(C)C[C@@H](OC)[C@H](C)CN(C(=O)c1ccccc1F)[C@H](C)CO2	0	0	0	-	-	-	-
C[C@H]1CN([C@@H](C)CO)C(=O)CCCn2cc(nn2)CO[C@H]1CN(C)Cc1cccc(O)c1	0	0	0	-	-	-	-
Cn1cnc(S(=O)(=O)N2CCCCN3[C@H](CO)[C@@H](c4ccc(-c5ccccc5F)cc4)[C@@H]3C2)c1	0	0	0	-	-	-	-
SMILES	T cruzi growth-1	C diff growth	Pf Dd2 growth	T cruzi growth-2	T cruzi growth-3	NIH3T3 tox	NIH3T3 tox 2
O=C(C[C@@H]1CC[C@H]2[C@@H](COC[C@H](O)CN2C(=O)c2ccncc2)O1)NCc1cccc(F)c1	0	0	-	-	-	-	-
CC(C)C#Cc1ccc([C@H]2[C@@H](CO)N3CCCCN(C(=O)c4ccc(F)cc4)C[C@@H]23)cc1	0	0	0	-	-	-	-
Cc1cccc(S(=O)(=O)N2C[C@@H](O)COC[C@@H]3O[C@H](CC(=O)Nc4ccc(-c5ccccc5)cc4)CC[C@H]32)c1	119.5	0	0	106.6	0	?	41.2
C/C=C/c1ccc2c(c1)O[C@@H](CN(C)S(=O)(=O)c1ccc(C)cc1)[C@@H](C)CN([C@@H](C)CO)S2(=O)=O	98	0	0	108	0	0	43
C[C@@H]1CCCCO[C@H](CN(C)C(=O)Cc2ccccc2)[C@@H](C)CN([C@H](C)CO)C(=O)c2cc(NS(=O)(=O)c3ccc(Cl)cc3)ccc2O1	0	0	0	-	-	-	-
COc1ccc(CNC(=O)C[C@H]2C[C@@H]3c4cc(NC(=O)C5CCC5)ccc4O[C@@H]3[C@H](CO)O2)cc1	164.5	0	0	0	0	0	0
O=C(C1CC1)N1CCCCN2[C@H](CO)[C@H](c3ccc(C#CC4CC4)cc3)[C@H]2C1	0	0	0	-	-	-	-
COc1ccc(CN(C)C[C@H]2OCCCC[C@H](C)Oc3ccc(NS(=O)(=O)c4ccc(Cl)cc4)cc3C(=O)N([C@H](C)CO)C[C@@H]2C)cc1	0	0	0	-	-	-	-
CNC[C@H]1OCCCC[C@@H](C)Oc2ccc(NC(=O)Nc3ccc(F)cc3)cc2C(=O)N([C@@H](C)CO)C[C@H]1C	0	0	0	-	-	-	-
C[C@@H]1CCCCO[C@H](CN(C)C(=O)Nc2ccc(C(F)(F)F)cc2)[C@@H](C)CN([C@H](C)CO)C(=O)c2cc(NC(=O)NC3CCCCC3)ccc2O1	113.2	0	0	107.7	0	0	0
